IDE exosite FP: exo-site inhibitors of human IDE, primary screen, biochemical, fluorescence anisotropy, probe displacement; hit rate 6.3% among 17,000; purified IDE, FL-6b probe fluorescence polarization; hits give low values; AID 1259349, 2017; z-score at 20 µM;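 active means z-score of -3 or lower, meaning strong loss of probe binding signal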;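 further: His-tagged human IDE residues 42-1019 made in E. coli with 30 nM FL-6b probe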
Target sequence (P14735 42-1019 limits assumed): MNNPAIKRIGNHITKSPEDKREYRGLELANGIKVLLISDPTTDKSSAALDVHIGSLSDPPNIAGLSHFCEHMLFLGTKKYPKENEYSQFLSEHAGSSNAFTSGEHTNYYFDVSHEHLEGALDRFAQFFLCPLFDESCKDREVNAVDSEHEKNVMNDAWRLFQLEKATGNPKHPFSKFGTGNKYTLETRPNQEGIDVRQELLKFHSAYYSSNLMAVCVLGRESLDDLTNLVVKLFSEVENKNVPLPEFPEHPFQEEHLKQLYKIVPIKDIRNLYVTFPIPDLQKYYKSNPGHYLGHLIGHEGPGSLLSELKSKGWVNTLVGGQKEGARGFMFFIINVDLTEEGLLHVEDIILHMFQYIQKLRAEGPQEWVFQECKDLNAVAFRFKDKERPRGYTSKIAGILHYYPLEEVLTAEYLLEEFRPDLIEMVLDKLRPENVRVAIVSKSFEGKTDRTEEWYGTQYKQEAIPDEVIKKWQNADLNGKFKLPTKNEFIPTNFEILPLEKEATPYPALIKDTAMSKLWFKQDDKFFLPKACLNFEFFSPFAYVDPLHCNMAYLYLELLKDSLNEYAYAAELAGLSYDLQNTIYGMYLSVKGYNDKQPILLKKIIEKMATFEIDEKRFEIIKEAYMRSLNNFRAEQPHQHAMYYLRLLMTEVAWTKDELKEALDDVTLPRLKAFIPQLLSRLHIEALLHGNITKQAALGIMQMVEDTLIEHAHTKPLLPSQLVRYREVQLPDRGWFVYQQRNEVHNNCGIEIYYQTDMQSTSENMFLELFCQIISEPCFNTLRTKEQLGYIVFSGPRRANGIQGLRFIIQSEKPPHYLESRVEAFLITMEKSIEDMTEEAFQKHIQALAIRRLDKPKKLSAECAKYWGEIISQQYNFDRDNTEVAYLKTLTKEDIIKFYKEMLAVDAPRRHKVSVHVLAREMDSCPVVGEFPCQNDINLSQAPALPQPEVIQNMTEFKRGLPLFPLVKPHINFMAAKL
The depositor's hits bear a star; ! = a repeat was not active. This is one part of a sample in which hits are shown more often than they occur.

SMILES	IDE exosite FP
O=C(NC[C@@H]1[C@H](c2ccccc2)[C@@H](CO)N1CC1CCCC1)c1cccnc1	1.8
O=C1CN(Cc2ccccc2)C[C@H]2[C@@H](c3ccc(-c4ccccc4)cc3)[C@@H](CO)N12	3
COc1cccc(-c2ccc([C@H]3[C@@H](C#N)N(C(=O)Cc4ccncc4)[C@@H]3CO)cc2)c1	-3.8*
CN1CCCCN2[C@@H](CO)[C@@H](c3ccc(C#Cc4ccccc4F)cc3)[C@@H]2C1	-5*
Cc1ccccc1-c1ccc([C@@H]2[C@@H](CO)N3CCCCN(S(C)(=O)=O)C[C@H]23)cc1	1.7
CC[C@H]1C/C=C\C[C@@H](c2ccccc2)NC(=O)CCC(=O)N1	0.26
CCC(=O)N1CCCCN2[C@H](CO)[C@H](c3ccc(C#CCOC)cc3)[C@H]2C1	3
CCCNC(=O)N1C[C@@H]2N[C@H](C1)C2c1ccc(-c2cccnc2)cc1 (stereo partly specified)	1.8
CCCC(=O)Nc1ccc2c(c1)C(=O)N(C)C[C@@H](OC)[C@H](C)CN(Cc1cc(-c3ccccc3)on1)[C@H](C)CO2	1.4
CN(C)C(=O)c1ccc(-c2ccc([C@@H]3[C@@H](CO)N(S(C)(=O)=O)[C@H]3C#N)cc2)cc1	-0.07
CCCC#Cc1ccc([C@H]2[C@@H](C#N)N(S(=O)(=O)c3cccc(F)c3)[C@H]2CO)cc1	3.6
COC(=O)C[C@@H]1CC[C@@H]2[C@H](COc3ccc(NC(=O)Nc4cccc(C#N)c4)cc3C(=O)N2C)O1	-0.68
N#C[C@@H]1[C@H](c2ccccc2-c2cccc(F)c2)[C@H](CO)N1C(=O)NC1CCCCC1	-0.91
O=C(Cc1ccccn1)N[C@H]1CC[C@H](CCNS(=O)(=O)c2cccc(F)c2)O[C@H]1CO	0.68
CO[C@@H]1CN(C)C(=O)c2cc(NC(=O)c3cnccn3)ccc2OC[C@H](C)NC[C@@H]1C	-0.39
O=C(NC1CCCC1)N1CCCCN2[C@H](C1)[C@@H](c1ccc(-c3cccnc3)cc1)[C@@H]2CO	-0.83
COCC(=O)N1CC(=O)N2[C@H](CO)[C@H](c3ccc(C#Cc4cccc(OC)c4)cc3)[C@H]2C1	-6.6*
O=C(c1cccc(F)c1)N1CC(=O)N2[C@@H](CO)[C@H](c3ccc(-c4ccccc4)cc3)[C@@H]2C1	2.4
Cc1cccc(-c2ccc([C@H]3[C@@H](CO)N4C(=O)CN(C(=O)Cc5ccccn5)C[C@@H]34)cc2)c1	-11*
O=C(c1ccncc1)N1CC2(C1)[C@H](c1ccccc1)[C@H](CO)N2CC1CC1	-1
COc1ccc(-c2ccc([C@@H]3[C@H](CO)N4CCCCN(C(=O)NC(C)C)C[C@@H]34)cc2)cc1	-5.6*
Cc1cccc(-c2ccc([C@H]3[C@H]4CN(C(=O)NC(C)C)CCCCN4[C@H]3CO)cc2)c1	-14*
COc1cccc(C#Cc2ccc([C@H]3[C@@H](CO)N4C(=O)CN(C(=O)C5CC5)C[C@@H]34)cc2)c1	-4.9*
C/C=C/c1ccc([C@H]2[C@@H](CO)N3CCCCN(C(=O)Nc4cc(F)ccc4F)C[C@H]23)cc1	0.077
C[C@@H]1CN([C@@H](C)CO)C(=O)c2c(c3ccccc3n2C)-c2ccccc2CO[C@H]1CN(C)C(=O)NC1CCCCC1	0.61
SMILES	IDE exosite FP
CN(C)C(=O)c1cccc(-c2ccccc2[C@@H]2[C@@H](C#N)N(C(=O)C3CCC3)[C@H]2CO)c1	1.1
Cc1cccc(-c2ccc([C@@H]3[C@@H](CO)N4C(=O)CN(C(=O)NC5CCCCC5)C[C@H]34)cc2)c1	-12*
Cc1cccc(-c2ccc([C@@H]3[C@H](CO)N4C(=O)CN(C(=O)c5cccnc5)C[C@@H]34)cc2)c1	-6.3*
O=C(Nc1ccc(F)cc1)N1CC(=O)N2[C@H](CO)[C@@H](c3ccc(-c4cccc(F)c4)cc3)[C@@H]2C1	-2.2
O=C(C[C@@H]1CC[C@H](NC(=O)c2ccc3c(c2)OCO3)[C@H](CO)O1)NCc1ccc(Oc2ccccc2)cc1	2.9
COCC(=O)N(C[C@@H]1[C@@H](c2ccccc2)[C@@H](CO)N1C(=O)NC(C)C)C(C)C	-0.46
N#C[C@@H]1[C@@H](c2ccc(-c3ccncc3)cc2)[C@@H](CO)N1C(=O)C1CCCCC1	4.9
O=C(Nc1cc(F)ccc1F)N1CC(=O)N2[C@H](C1)[C@H](c1ccc(-c3cccnc3)cc1)[C@@H]2CO	-1.8
O=C(c1cccc(F)c1)N1CC(=O)N2[C@H](C1)[C@H](c1ccc(-c3ccccc3)cc1)[C@@H]2CO	3.7
CCCC#Cc1ccc([C@H]2[C@@H](CO)N3CCCCN(C(=O)NC4CCCC4)C[C@@H]23)cc1	-1
CCC(=O)N1CC(=O)N2[C@H](C1)[C@@H](c1ccc(C#Cc3cccnc3)cc1)[C@@H]2CO	-1
CC(C)CC#Cc1ccc([C@@H]2[C@@H](CO)N3C(=O)CN(S(=O)(=O)c4cccc(F)c4)C[C@@H]23)cc1	0.12
Cc1ccccc1S(=O)(=O)N1C[C@H](O)COC[C@@H]2O[C@@H](CC(=O)N3CCCCC3)CC[C@H]21	-0.13
CC(=O)N1CCCCN2[C@H](C1)[C@@H](c1ccc(C#Cc3ccccc3F)cc1)[C@@H]2CO	-4.5*
O=C(Nc1ccccc1)N1CCCCN2[C@H](CO)[C@@H](c3ccc(C#Cc4ccccc4)cc3)[C@@H]2C1	-0.7
OC[C@@H]1[C@H](c2ccc(C3=CCCC3)cc2)[C@H]2CN(Cc3cncnc3)CCCCN12	0.59
CCc1csc(N2[C@H](C#N)[C@@H](c3ccc(-c4ccc(F)cc4)cc3)[C@H]2CO)n1	3.5
COCC(=O)N1CC(=O)N2[C@@H](CO)[C@@H](c3ccc(C#Cc4cccnc4)cc3)[C@@H]2C1	-0.85
CC(=O)N1[C@H](CO)[C@H](c2ccccc2)[C@H]1CNC(=O)c1ccncc1	3
O=C(c1ccc2c(c1)OCO2)N1CC(=O)N2[C@H](CO)[C@@H](c3ccc(C#Cc4ccccc4)cc3)[C@H]2C1	2.9
O=C(c1ccccn1)N1[C@@H](CO)[C@@H](c2ccccc2)C12CN(Cc1ccccc1F)C2	0.85
COCC#Cc1ccc([C@@H]2[C@H]3CN(S(=O)(=O)c4ccccc4F)CCCCN3[C@H]2CO)cc1	0.65
COCC(=O)N1CCCCN2[C@H](C1)[C@H](c1ccc(C#Cc3cccnc3)cc1)[C@@H]2CO	0.39
CCS(=O)(=O)Nc1ccc2c(c1)C(=O)N(C)[C@H]1CC[C@@H](CC(=O)NCc3ccc(OC)cc3)O[C@@H]1CO2	-4.2*
CCS(=O)(=O)N1CC(=O)N2[C@@H](CO)[C@H](c3ccc(C#CC4CCCC4)cc3)[C@@H]2C1	2.2
SMILES	IDE exosite FP
O=C(c1ccccc1F)N1CC(=O)N2[C@H](CO)[C@@H](c3ccc(-c4ccc(F)cc4)cc3)[C@H]2C1	2.2
Cc1ccccc1S(=O)(=O)N1CCCCN2[C@@H](CO)[C@H](c3ccc(-c4cccnc4)cc3)[C@@H]2C1	2.3
CS(=O)(=O)N1CC(=O)N2[C@H](C1)[C@H](c1ccc(Br)cc1)[C@@H]2CO	0.089
Cc1ccccc1-c1ccc(C2[C@@H]3CN(C(=O)Cc4ccncc4)C[C@H]2N3)cc1 (stereo partly specified)	-9*!
CCCC#Cc1ccc([C@@H]2[C@H](CO)N3CCCCN(S(=O)(=O)CC)C[C@@H]23)cc1	-3*
COc1ccccc1-c1ccc([C@H]2[C@@H](CO)N(C(=O)c3cccc(F)c3)[C@H]2C#N)cc1	-4.2*

Assay outcomes deposited in PubChem by Broad Institute.
